Assay [1] is described as follows: qHTS assay to identify small molecule agonists of the peroxisome proliferator-activated receptor delta (PPARd) signaling pathway - cell viability counter screen (AID 743211). Also: nearly all actives have a fitted effect of over 55% in size. The procedure, abridged:
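Tox21 library compounds, delivered in DMSO, were incubated 17 h with PPARd-bla HEK293H cells; cytotoxicity was taken from CellTiter-Glo luminescence read 30 min after reagent addition.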
A general note: In qHTS, concentration-response curves come from the screen itself.

In assay [2] the target is Peroxisome proliferator-activated receptor delta (Homo sapiens) (UniProt Q03181). Briefly: qHTS assay to identify small molecule agonists of the peroxisome proliferator-activated receptor delta (PPARd) signaling pathway (AID 743212; calls by dose curve). The procedure, abridged: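 Cells expressing a UAS-driven beta-lactamase reporter (PPARd-bla HEK293H) were given test compounds after a 5 h settle and kept at 37 C. Reporter activity was then measured as FRET fluorescence using LiveBLAzer B/G substrate.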

Assay [3] can be described thus: qHTS assay to identify small molecule antagonists of the peroxisome proliferator-activated receptor delta (PPARd) signaling pathway - cell viability counter screen (AID 743213). Also: nearly all actives have a fitted effect of over 50% in size. The procedure, abridged: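 Agonist-stimulated (L165041, 300 nM final) HEK293H PPARd UAS-bla cells are exposed to compounds for 17 h at 37 C, and ATP-based luminescence (CellTiter-Glo) from the same wells reports cytotoxicity.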

In assay [4] the target is Peroxisome proliferator-activated receptor delta (Homo sapiens) (UniProt Q03181). Briefly: qHTS assay to identify small molecule antagonists of the peroxisome proliferator-activated receptor delta (PPARd) signaling pathway (AID 743215; active = well fitted inhibition curve with a large enough effect in the signal ratio in the repeat runs, not every such curve was filed as active; the % refers to the signal ratio; also: series mostly up to about 62 µM). The procedure, abridged: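 Cells: HEK293H with a UAS-driven beta-lactamase reporter responsive to PPARd. Compounds were co-added with L165041 (300 nM, final) and incubated 17 h at 37 C before a 2 h room-temperature FRET substrate step and fluorescence reading.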

Assay [5] can be described thus: qHTS assay to identify small molecule agonists of the farnesoid-X-receptor (FXR) signaling pathway - cell viability counter screen (AID 743218). Also: nearly all actives have a fitted effect of over 45% in size. The procedure, abridged: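 Cells were seeded, left 5 h at 37 C and 5% CO2, then dosed with compound in DMSO for 16 h. After the beta-lactamase FRET read, CellTiter-Glo was added and luminescence measured 30 min later.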
The nature of assay [6]: qHTS assay to identify small molecule antagonists of the farnesoid-X-receptor (FXR) signaling pathway - cell viability counter screen (AID 743221; active = well fitted cell-killing curve with a large enough effect in the repeat runs, not every such curve was filed as active; also: nearly all actives have a fitted effect of over 50% in size). The procedure, abridged: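 Cytotoxicity is taken from ATP luminescence (CellTiter-Glo, 30 min, room temperature) in FXR-bla HEK 293T cells previously incubated 16 h at 37 C with compound and chenodeoxycholic acid at 50 uM final.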

Assay [7] addresses Vitamin D3 receptor (Homo sapiens) (UniProt P11473). Put plainly: qHTS assay to identify small molecule agonists of the vitamin D receptor (VDR) signaling pathway (AID 743222; calls by dose curve). The procedure, abridged: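 Cells carrying a VDR-driven beta-lactamase reporter are seeded at 2,000 per well and rested 4 h. Compounds in DMSO are added for 16 h at 37C, and FRET substrate fluorescence is measured after 2 h at room temperature.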

Assay [8] shares this target. Put plainly: qHTS assay to identify small molecule antagonists of the vitamin D receptor (VDR) signaling pathway (AID 743223; active = well fitted inhibition curve with a large enough effect in the signal ratio in the repeat runs, not every such curve was filed as active; the % refers to the signal ratio). The procedure, abridged:
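Quantitative HTS in VDR-bla reporter cells stimulated with 1alpha,25-dihydroxyvitamin D3, 3 nM final. Compound exposure 16 h, 37C, 5% CO2. Read-out: beta-lactamase FRET substrate fluorescence, 2 h RT.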

Assay [9] can be described thus: qHTS assay to identify small molecule agonists of the vitamin D receptor (VDR) signaling pathway - cell viability counter screen (AID 743224). Also: series mostly up to about 63 µM; nearly all actives have a fitted effect of over 50% in size. The procedure, abridged: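 Cells: VDR-bla, 2,000/well, settled 4 h. Treatment: compounds in DMSO, 16 h, 37C/5% CO2. Readout: CellTiter-Glo luminescence after 30 min RT.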
Assay [10] is described as follows: qHTS assay to identify small molecule antagonists of the vitamin D receptor (VDR) signaling pathway - cell viability counter screen (AID 743225). Also: nearly all actives have a fitted effect of over 50% in size. The procedure, abridged:
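Same-well multiplex: following 16 h treatment of HEK 293T cells carrying a UAS-driven beta-lactamase reporter with compound and agonist (3 nM final), and a 2 h FRET substrate step, CellTiter-Glo was added and luminescence read after 30 min.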

A short description of assay [11]: qHTS assay to identify small molecule agonists of the NFkB signaling pathway - cell viability counter screen (AID 1159515; calls by dose curve; also: series mostly up to about 61 µM; nearly all actives have a fitted effect of over 55% in size). The procedure, abridged: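 Cells are seeded (2,000 NFkB-bla ME-180 per well), rested overnight, and dosed with DMSO-dissolved compounds for 5 hr at 37 C. Viability is then read by CellTiter-Glo luminescence after 30 min at room temperature.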

Assay [12] in a line: qHTS assay to identify small molecule agonists of the endoplasmic reticulum stress response signaling pathway - cell viability counter screen (AID 1159517; calls by dose curve). The procedure, abridged:
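Cpd-treated ESRE-bla HeLa (5 hr, 37 C) → LiveBLAzer 2 hr RT → CellTiter-Glo 30 min RT → luminescence.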

The target of assay [13] is Nuclear receptor ROR-gamma (Homo sapiens) (UniProt P51449). Briefly: qHTS assay to identify small molecule antagonists of the retinoid-related orphan receptor gamma (ROR-gamma) signaling pathway (AID 1159521). The procedure, abridged: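 Inducible-expression reporter assay: doxycycline (1 uM final) switched on RORγ in CHO cells bearing a ROR response element-luciferase construct, with test compounds present from 2 h beforehand. Decreased luminescence after 16 h defined antagonist activity.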

Assay [14] in a line: qHTS assay to identify small molecule agonists of the AP-1 signaling pathway - cell viability counter screen (AID 1159525; calls by dose curve; also: nearly all actives have a fitted effect of over 55% in size). The procedure, abridged:
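Each titration point was normalised to DMSO and tetra n-octyl ammonium bromide controls. The read was Cell Titer Glo luminescence after 30 min at RT, following 5 h compound exposure of ME-180 AP-1-bla cells at 37 °C.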

Assay [15] is described as follows: qHTS assay to identify small molecule agonists of the AP-1 signaling pathway (AID 1159526; calls by dose curve; also: potency is read from the fitted curve at half-maximal effect).
Assay [16] has as its target Retinoic acid receptor RXR-alpha (Homo sapiens) (UniProt P19793). Briefly: qHTS assay to identify small molecule agonists of the RXR signaling pathway (AID 1159527; calls by dose curve; also: nearly all actives have a fitted effect of over 35% in size; also: potency is read from the fitted curve at half-maximal effect). The procedure, abridged: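 Compounds in DMSO were added to RXR-alpha-UAS-bla HEK 293T cells kept in 2% charcoal-stripped serum, and incubated 16 hr at 37 C with 5% CO2. Reporter signal came from a 2 hr B/G FRET substrate step.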

Assay [17] deals with Bile acid receptor (Homo sapiens) (UniProt Q96RI1). Briefly: qHTS assay to identify small molecule antagonists of the farnesoid-X-receptor (FXR) signaling pathway (AID 743217; active = well fitted inhibition curve with a large enough effect in the signal ratio in the repeat runs, not every such curve was filed as active; the % refers to the signal ratio). The procedure, abridged: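 Cells carrying a UAS-driven beta-lactamase reporter (GeneBLAzer FXR-UAS-bla HEK 293T) were plated and rested 5 h at 37 °C. Compounds in DMSO were added alongside chenodeoxycholic acid agonist at 50 uM final and left 16 h at 37 °C before FRET substrate readout.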

Assay [18] shares this target. Put plainly: qHTS assay to identify small molecule agonists of the farnesoid-X-receptor (FXR) signaling pathway (AID 743220; active = well fitted activation curve with a large enough effect in the signal ratio in the repeat runs, not every such curve was filed as active; the % refers to the signal ratio; also: potency is read from the fitted curve at half-maximal effect). The procedure, abridged: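 FXR-UAS-bla HEK 293T cells carrying a UAS-driven beta-lactamase reporter were plated for 5 h at 37C/5% CO2, then exposed to DMSO-dissolved Tox21 10K compounds for 16 h at 37C. A LiveBLAzer B/G FRET substrate was loaded for 2 h at room temperature before fluorescence reading.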

A short description of assay [19]: qHTS assay to identify small molecule antagonists of the retinoid-related orphan receptor gamma (ROR-gamma) signaling pathway - cell viability counter screen (AID 1159520). Also: nearly all actives have a fitted effect of over 50% in size. Also: potency is read from the fitted curve at half-maximal effect. The procedure, abridged: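 Tet-on ROR gamma CHO cells (1,000/well) were plated 4 hr, given compounds in DMSO for 2 hr at 37 C, then induced with 1 uM final doxycycline for 16 hr. Viability was read as ATP by CellTiter-Glo luminescence after 30 min.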

Results on 10 compounds are retold here after PubChem BioAssay (Tox21).

Records with an inconclusive call do not appear. Unmarked numbers belong to inactive results. Active and inactive are the calls of the source. Unless noted, calls follow the shape of the dose curve; as a rule, active = well fitted curve in the direction sought with a large enough effect in the repeat runs; inconclusive = weak or mixed curves; inactive = no such curve, though single readings can be large; an effect the other way counts as inactive or inconclusive.

Vitamin D3 receptor (Homo sapiens), sequence (P11473 whole entry, looked up): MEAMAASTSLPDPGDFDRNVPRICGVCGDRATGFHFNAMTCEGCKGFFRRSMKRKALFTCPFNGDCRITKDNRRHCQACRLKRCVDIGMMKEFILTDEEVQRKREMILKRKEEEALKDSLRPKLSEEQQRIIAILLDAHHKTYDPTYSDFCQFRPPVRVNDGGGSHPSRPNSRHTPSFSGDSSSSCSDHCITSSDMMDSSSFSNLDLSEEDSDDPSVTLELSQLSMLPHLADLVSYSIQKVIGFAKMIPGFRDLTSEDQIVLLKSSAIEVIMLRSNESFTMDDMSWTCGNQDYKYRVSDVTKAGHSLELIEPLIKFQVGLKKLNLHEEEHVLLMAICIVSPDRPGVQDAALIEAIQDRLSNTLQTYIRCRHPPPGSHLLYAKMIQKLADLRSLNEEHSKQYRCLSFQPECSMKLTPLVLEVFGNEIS
Bile acid receptor (Homo sapiens), sequence (Q96RI1 whole entry, looked up): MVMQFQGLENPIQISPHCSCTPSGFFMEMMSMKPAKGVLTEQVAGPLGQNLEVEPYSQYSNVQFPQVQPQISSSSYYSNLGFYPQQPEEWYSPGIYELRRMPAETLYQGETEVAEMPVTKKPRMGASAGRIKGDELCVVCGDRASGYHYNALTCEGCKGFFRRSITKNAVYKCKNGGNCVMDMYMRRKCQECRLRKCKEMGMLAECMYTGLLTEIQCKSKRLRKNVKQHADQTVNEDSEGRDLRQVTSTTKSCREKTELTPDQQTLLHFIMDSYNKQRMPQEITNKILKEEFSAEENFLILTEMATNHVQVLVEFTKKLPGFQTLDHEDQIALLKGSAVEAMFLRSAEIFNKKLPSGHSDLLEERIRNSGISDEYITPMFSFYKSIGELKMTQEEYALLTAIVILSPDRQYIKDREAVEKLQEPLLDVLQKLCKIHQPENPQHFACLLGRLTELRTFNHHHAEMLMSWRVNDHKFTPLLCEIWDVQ
Peroxisome proliferator-activated receptor delta (Homo sapiens), sequence (Q03181 whole entry, looked up): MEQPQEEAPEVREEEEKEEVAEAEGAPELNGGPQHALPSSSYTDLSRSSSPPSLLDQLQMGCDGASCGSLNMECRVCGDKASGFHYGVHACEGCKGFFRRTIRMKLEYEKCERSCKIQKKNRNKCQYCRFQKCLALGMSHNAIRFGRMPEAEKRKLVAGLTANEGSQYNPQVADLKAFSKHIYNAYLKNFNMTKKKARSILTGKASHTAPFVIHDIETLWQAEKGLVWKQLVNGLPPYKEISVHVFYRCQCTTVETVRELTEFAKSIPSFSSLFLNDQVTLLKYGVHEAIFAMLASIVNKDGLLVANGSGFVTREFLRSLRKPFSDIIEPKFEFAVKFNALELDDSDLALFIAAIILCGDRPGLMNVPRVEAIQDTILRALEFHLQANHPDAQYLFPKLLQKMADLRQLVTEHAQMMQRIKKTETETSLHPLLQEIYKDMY
Retinoic acid receptor RXR-alpha (Homo sapiens), sequence (P19793 whole entry, looked up): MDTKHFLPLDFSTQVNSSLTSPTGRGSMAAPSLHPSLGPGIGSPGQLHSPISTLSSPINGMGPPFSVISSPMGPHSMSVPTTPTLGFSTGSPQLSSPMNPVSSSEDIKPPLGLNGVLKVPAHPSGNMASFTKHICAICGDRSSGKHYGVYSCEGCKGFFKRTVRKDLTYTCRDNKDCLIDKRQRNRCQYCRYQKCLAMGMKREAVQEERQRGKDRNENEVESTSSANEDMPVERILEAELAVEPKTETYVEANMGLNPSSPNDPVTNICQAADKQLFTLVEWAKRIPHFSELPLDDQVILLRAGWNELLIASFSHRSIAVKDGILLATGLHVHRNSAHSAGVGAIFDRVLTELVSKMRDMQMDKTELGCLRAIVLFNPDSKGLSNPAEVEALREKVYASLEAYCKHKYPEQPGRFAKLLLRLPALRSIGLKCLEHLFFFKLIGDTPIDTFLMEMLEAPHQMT

Take `Cc1c(C)c2c(c(C)c1O)CC[C@@](C)(CCC[C@H](C)CCC[C@H](C)CCCC(C)C)O2`: the Potency result in assay [1], in assay [2], in [3], in [4], in [5] and in assay [6] was “inactive” throughout. Besides, the Potency result in [7], in [8], in [9], in assay [10], in assay [11] and in assay [12] was “inactive” in each case. In addition, the Potency result in [13], in [14], in assay [15] and in assay [16] was “inactive” in each case.
Regarding `CN(C)Cc1ccccc1O`, the Potency entry in assay [1], in [2], in [3], in [4], in assay [17] and in [5] was “inactive” throughout. Besides, the Potency entry in assay [18], in assay [6], in [8], in assay [9], in [10] and in assay [11] was “inactive” each time. The Potency result in [12], in [19], in assay [14], in assay [15] and in [16] was “inactive” throughout.
As to `CCCCC(CC)COC(=O)CCCCC(=O)OCc1ccccc1` (stereo unspecified), the Potency result in assay [2], in assay [3], in [4], in [17], in assay [5] and in assay [18] was “inactive” in each case. Besides, the Potency entry in [6], in assay [8], in assay [9], in assay [10], in assay [11] and in assay [12] was “inactive” each time. Moreover, the Potency entry in assay [19], in assay [14], in assay [15] and in [16] was “inactive” throughout.
Consider `O=C(O)Cc1ccc2c(c1)C(=O)c1ccccc1CO2`, for which the Potency entry in assay [1], in assay [2], in assay [4], in [5], in [6] and in assay [8] was “inactive” each time. The Potency entry in assay [10], in assay [11], in [12], in assay [19], in assay [13] and in [15] was “inactive” throughout.
On to `COc1ccc2c(c1)c(CC(=O)OC/C=C(\C)CC/C=C(\C)CCC=C(C)C)c(C)n2C(=O)c1ccc(Cl)cc1`, for which the Potency entry in assay [1], in assay [3], in assay [5], in assay [18], in assay [6] and in assay [8] was “inactive” in each case. Besides, the Potency result in assay [9], in [10], in assay [11], in assay [12], in assay [19] and in [15] was “inactive” each time.
With `O=c1oc2cc(O)ccc2c2oc3cc(O)ccc3c12`, the Potency result in [1], in [5], in assay [6], in assay [9], in assay [10] and in assay [11] was “inactive” throughout. Moreover, the Potency entry in assay [12], in [19], in [14] and in assay [15] was “inactive” in each case.
On to `CCCCCCC1CCCC(=O)O1` (stereo unspecified), for which the Potency entry in assay [1], in assay [3], in assay [4], in [5], in assay [6] and in assay [8] was “inactive” throughout. For the same compound, the Potency entry in assay [9], in assay [10], in assay [11], in assay [12], in [13] and in [14] was “inactive” each time. The Potency entry in assay [15] is “inactive”.
As for `O=S(=O)(O)c1ccccc1/C=C/c1ccc(-c2ccc(/C=C/c3ccccc3S(=O)(=O)O)cc2)cc1`, the Potency result in assay [1], in assay [5], in assay [6], in assay [9], in [10] and in assay [11] was “inactive” throughout. The Potency entry in assay [12], in assay [19] and in assay [13] was “inactive” each time. Moreover, the Potency is 31.3 µM (active) in assay [18], 31.3 µM (active) in assay [15] and 35.2 µM (active) in [16].
With `CCCCOC(=O)CC`, the Potency entry in assay [1], in [2], in assay [3], in assay [4], in assay [17] and in assay [5] was “inactive” each time. The Potency entry in [18], in assay [6], in assay [7], in assay [8], in assay [9] and in [10] was “inactive” in each case. The Potency entry in [11], in [12], in assay [13], in assay [14] and in assay [15] was “inactive” each time.
Regarding `CCCCCCCCCCC[C@@H](C[C@@H]1OC(=O)[C@H]1CCCCCC)OC(=O)[C@H](CC(C)C)NC=O`, the Potency entry in [2], in assay [3], in [4], in assay [5], in [8] and in assay [11] was “inactive” in each case. For the same compound, the Potency entry in assay [12], in [14], in assay [15] and in assay [16] was “inactive” each time. Besides, the Potency in assay [19] is 11.9 µM (active).
